Shown are actives, neighbours in structure and some others; about 2.9% of the full set was active somewhere.
Peg3 prom inh-1 = inhibitors of Peg3 promoter. hit rate 1.7% among 360,000. HeLa PEG-Prom luciferase reporter, luminescence, overnight. inhibition, % at 20 µM;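 active means inhibition of at least 50% at 20 µM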
HIF-2a block = HIF-2a inhibition; 786-0 RCC cells HIF-2a reporter, luciferase luminescence, overnight; inhibition, % at 18.8 µM; hit rate 0.72% among 360,000; AID 624352;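 active means inhibition of the luminescence signal of 40% or more relative to plate controls, in a single-dose primary screen at 18.75 µM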
Shn3 inh set2 = Schnurri-3 reporter inhibition in Clone20 osteoblasts | hit rate 0.52% among 360,000 | Clone20 osteoblast Shn3 3'UTR firefly luciferase, 24 h | inhibition, % at 12.5 µM | AID 588674;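 active means mean inhibition of at least 75% with every replicate also reaching 75%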;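 further: 0% = median of neutral control wells and 100% = pilot-screen positive control compound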
LMP1 NFkB inh = reduces LMP1-driven NF-kappaB luciferase signal; hit rate 0.69% among 350,000; LMP1-induced NF-kappaB luciferase reporter cells, luminescence; AID 504558; inhibition, % at 12.5 µM; in the data active means inhibition above about 41%;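 further: 0% = neutral control wells and 100% = reference inhibitor control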
CF NFkB block = inhibitors of cystic fibrosis induced NF-kB; KKLEB NF-kB-GFP reporter, PAF-induced, GFP fluorescence overnight; inhibition, % at 5 µM; hit rate 0.86% among 360,000; AID 588850;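 active means at least 50% inhibition at 5 µM, scaled per plate between neutral and stimulator controls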;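 further: PAF is a Pseudomonas aeruginosa culture filtrate used as stimulus; plate controls were PAF-stimulated DMSO wells for no effect and unstimulated DMSO wells for full effect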
KKLEB cytotox = counter-screen for CF NF-kB inhibitors: cytotoxicity; KKLEB CF airway cells viability, ATPlite luminescence, overnight; stronger effect = lower value; cells stimulated with P. aeruginosa culture filtrate; activity change (cytotoxicity), % at 5 µM; hit rate 0.36% among 360,000;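 active means corrected activity change at or below -50% at 5 µM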
Peg3 prom inh-2 = Peg3 promoter inhibition confirmation; inhibition, % at 20 µM; HeLa PEG-Prom luciferase reporter, luminescence, overnight; AID 602417; shares compounds with Peg3 prom inh-1; hit rate 84% among 1,300;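 active means at 20 µM dose, 40% or more inhibition averaged across four replicates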
Starred values were filed as active, the others as inactive; ? = inconclusive; · = not tested or not shown.

SMILES	Peg3 prom inh-1	HIF-2a block	Shn3 inh set2	LMP1 NFkB inh	CF NFkB block	KKLEB cytotox	Peg3 prom inh-2
CNc1cnc(-c2ccsc2)cn1	-69.8	-98.8	-6.3	·	-8.7	-2.4	·
COc1cc(NC(=O)COC(=O)CO/N=C(\C)c2ccc3c(c2)OCO3)cc(OC)c1	10.3	11.4	8.2	-4.7	-17.7	5.9	·
CC(=O)c1c(C(C)=O)c(C)n(Cc2ccccc2)c1C	12.9	-10.7	20.9	9.7	-1.3	-0.4	·
COc1cc(C(=O)NC2CCN(C)CC2)ccc1Nc1ncc2c(n1)N(Cc1ccccc1)CCC(=O)N2C	-105.3	-152.3	-18.2	-3.9	-171.0	-28.6	·
Cc1ccc(C)c(S(=O)(=O)N2CCN(c3nc(-c4cccnc4)nc4ccccc34)CC2)c1	63.5*	-8.7	11.9	0.1	13.2	1.8	47.2*
COc1ccc(/C=C/C(=O)c2ccc3c(c2)OCCO3)cc1[N+](=O)[O-]	71.1*	-60.9	-3.9	19.2	0.1	-5.0	79.8*
CC(=O)c1sc2c(c1OC(=O)c1ccc(Cl)cc1Cl)c(=O)n(-c1ccccc1)c(=S)n2-c1ccccc1	79.6*	37.2	-8.8	-3.8	53.9*	-16.8	58.6*
COc1cccc(CN2CCC2(C)C(=O)Nc2cccc(NS(C)(=O)=O)c2)c1OC (stereo unspecified)	18.3	5.1	-9.5	·	17.8	6.0	·
COc1ccc(C(=O)Oc2c(OC)cc(C(=S)N3CCOCC3)cc2OC)cc1OC	0.6	23.2	7.0	18.5	5.2	-5.0	·
CCCCN(C(=O)C1CCN(C(=O)c2ccccc2C)CC1)c1c(N)n(CCCC)c(=O)[nH]c1=O	-4.2	9.1	9.1	2.6	-17.6	6.7	·
COCC(C)n1c(C)cc(C(=O)COC(=O)c2cccn2C)c1C (stereo unspecified)	55.5*	11.8	29.3	?	4.9	-0.7	45.3*
Cc1ccc(NCCN(C)C)c2c(=O)c3cc(O)ccc3sc12	105.9*	23.8	41.7	44.5*	-136.3	-23.9	100.2*
COc1ccc(CNCCC(c2ccccc2)c2ccc(OC(C)C)cc2)cc1OC (stereo unspecified)	100.8*	20.2	61.3	-21.0	-13.2	20.8	96.7*
O=C(/C=C/c1cccc(C(F)(F)F)c1)OCC(=O)N1CCN(c2ccccc2)CC1	-5.5	-3.1	3.4	4.4	-1.8	14.1	·
COc1ccccc1Oc1ccc(-c2cnc3ccccc3n2)cc1[N+](=O)[O-]	-88.0	-172.9	-3.8	-36.3	-10.6	5.4	·
COc1cc(/C=C/[N+](=O)[O-])ccc1OC(=O)/C=C/c1ccc(F)cc1	103.2*	7.6	56.4	-4.1	-30.0	-4.5	51.8*
O/N=C(\c1ccc(Cl)cc1Cl)c1ncc(C(F)(F)F)cc1Cl	57.2*	16.3	51.2	4.5	2.5	5.7	47.2*
CN1C/C(=C/c2ccccc2[N+](=O)[O-])C(=O)/C(=C\c2ccccc2[N+](=O)[O-])C1	95.9*	1.8	-6.9	-50.3	-14.2	2.7	99.5*
O=C(Nc1ccc(Oc2ccccc2)nc1)C1CCCCN1Cc1ccco1 (stereo unspecified)	-4.5	-23.1	17.1	-8.5	37.6	-27.9	·
O=[N+]([O-])c1ccc(-n2nnnc2-c2ccccc2)cc1	12.6	-1.6	3.2	0.5	-3.7	-1.3	·
Cc1ccc(-n2cc(CNCCn3nc(C)cc3C)c(-c3ccc(F)cc3)n2)cc1	-23.9	-18.7	-12.3	0.7	10.6	-23.6	·
Cc1nc(SCC(=O)Nc2ccc(S(=O)(=O)N3CCOCC3)cc2)c2c(C)c(C)sc2n1	70.0*	-3.5	-0.1	36.0	37.3	-25.8	39.7
O=C(NN1C(=O)C2C(C1=O)C1C=CC2C12CC2)c1cccc(Cl)c1 (stereo unspecified)	0.0	16.9	-0.4	-4.6	18.1	-5.6	·
CN1CCN(c2ccc(NC(=O)N3CCc4ccccc43)cc2)CC1	57.6*	27.1	45.6	60.4*	5.9	-20.3	50.9*
Nc1nc(N)nc(-c2cc(C(F)(F)F)ccc2Cl)n1	-7.0	10.0	-2.7	-5.8	-17.6	2.4	·
CCN1CCCC1CN(Cc1cc2ccc(C)cc2[nH]c1=O)C(=S)Nc1ccc(OC)cc1 (stereo unspecified)	63.1*	34.6	-5.1	-14.5	14.4	-4.9	79.6*

Assay outcomes: PubChem, several laboratories
